Sampled rows, rich in hits. Any-hit rate of the full collection: about 7.7%.
FBPA Giardia inh = Giardia lamblia aldolase inhibition; 290,000 compounds, 0.71% hits; Potency, µM (titrated, usually from 59.6 µM), actives largely listed as inhibitors; purified Giardia FBPA; AID 2451; also: nearly all actives have a fitted effect of over 55% in size
Target sequence (A8B2U2 whole entry, looked up): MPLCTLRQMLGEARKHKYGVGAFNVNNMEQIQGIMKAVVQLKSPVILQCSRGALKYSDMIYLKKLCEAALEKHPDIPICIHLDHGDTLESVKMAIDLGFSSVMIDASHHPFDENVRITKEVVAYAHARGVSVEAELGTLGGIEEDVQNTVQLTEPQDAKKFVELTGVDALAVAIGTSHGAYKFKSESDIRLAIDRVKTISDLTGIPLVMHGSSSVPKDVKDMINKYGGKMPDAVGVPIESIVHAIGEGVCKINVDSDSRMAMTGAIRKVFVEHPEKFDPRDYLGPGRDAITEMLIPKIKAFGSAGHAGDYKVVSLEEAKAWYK
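40 nM FBPA preincubated 10 min at RT with compound (up to 57.5 uM final), then substrate plus GAPDH/TPI/NAD/arsenate coupling and diaphorase/resazurin added. Fluorescence read after 20 min at RT, 525/598 nm.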
FMDV inh = antivirals against foot and mouth disease virus; FMDV antiviral cell-based qHTS; 410,000 compounds, 1.2% hits; Potency, µM (highest dose often 57.9 µM), hits mostly inhibitors; calls by dose curve; tested in HEK293T cells; also: read-out not given here; nearly all actives have a fitted effect of over 45% in size
HCMV antiviral = blocks human cytomegalovirus replication. HFF cells, HCMV-luciferase reporter, 72 h; stronger effect = lower value. activity change, negative = inhibition, % at 57.5 µM. 410,000 compounds, 4.5% hits. AID 1259415; in the data active = activity change below about -60%; inconclusive = no clear call, values can overlap the other calls; inactive = above about -39%
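Cell-based, HFFs, 1000 cells/well, 16 h 37C; cpds in DMSO + HCMV-luc, MOI 1 PFU/cell; 72 h 37C; OneGlo luminescence after 5 min RT; norm. to buffer vs Salinomycin 10uM.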
Tb PYK inh = inhibitors of Trypanosoma brucei pyruvate kinase. TbPYK enzyme, Kinase-Glo Plus ATP luminescence, 45 min. Potency, µM (series often up to 76.8 µM), most hits filed as inhibitors. 410,000 compounds, 0.12% hits. AID 624173; also: nearly all actives have a fitted effect of over 50% in size
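In this concentration-response screen, enzyme-free wells defined baseline while DMSO plates tracked drift. Each reaction combined TbPYK, substrate, compound and 130 uM ADP for 45 min at room temperature. Kinase-Glo Plus luminescence gave the signal.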
RE007 growth inh = less growth of the S. pombe RE007 Vpr strain; S. pombe RE007 Vpr strain, BacTiter-Glo ATP luminescence, 24 h; Potency, µM (top dose mostly 92.2 µM), actives largely listed as inhibitors; 360,000 compounds, 0.21% hits; active = well fitted falling curve with a large enough effect; inconclusive = small, poorly fitted or top-dose-only effect; inactive = no such curve, though single readings can be large or run the other way; also: nearly all actives have a fitted effect of over 50% in size
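Fission yeast RE007 carrying one integrated HIV-1 vpr copy, seeded at OD 0.01 in PMG+AL medium with 23 nL pinned compound. Grown 24 h at 30 degrees; viability read by BacTiter-Glo luminescence after 5 min.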
Sm TGR block = blocks Schistosoma mansoni thioredoxin glutathione reductase; Q962Y6; purified TGR, DTNB reduction, TNB absorbance 405 nm; 360,000 compounds, 3% hits; Potency, µM (doses to about 114 µM), usual class: inhibitors; also: nearly all actives have a fitted effect of over 60% in size
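TGR 20 nM + NADPH 100 uM (dispensed conc.), cpd preinc 15 min RT; start with NADPH (500 uM addition) then DTNB (15 mM addition). Kinetic TNB absorbance, 405 nm filter. Four-parameter Hill fit across titration.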
Numbers stand for hits; - = inactive; ? = inconclusive; . = no result given; [ ] = another dose, or the depositor's remark. Unless noted, calls follow the shape of the dose curve; as a rule, active = well fitted curve in the direction sought with a large enough effect; inconclusive = small, poorly fitted or top-dose-only effect, or another doubt; inactive = no such curve, though single readings can be large; an effect the other way counts as inactive or inconclusive.

SMILES	FBPA Giardia inh	FMDV inh	HCMV antiviral	Tb PYK inh	RE007 growth inh	Sm TGR block
CC1(C)CC(=O)C(C=NCCN2CCN(C(=O)CC3CCCC3)CC2)=C(O)C1	-	-	-	-	-	-
Cc1ccc(S(=O)(=O)/N=C(\CCl)N2CCOCC2)cc1	-	25µM	-	-	.	-
Cc1ccc(CNC(=O)C(=O)NCCCn2ccnc2)cc1	.	-	-67.2	-	-	.
COc1ccc(C(c2nnnn2-c2ccc(OC)cc2)N2CCC(n3c(=O)[nH]c4ccccc43)CC2)cc1 (stereo not given)	.	?	-60.7	-	-	.
COc1cc(C2CC(=O)Nc3c2c(=O)[nH]c2ncnn32)ccc1O (stereo not given)	.	-	-	-	.	-
COc1ccc(-n2nnnc2C(c2cc3ccccc3o2)N2CCC(n3c(=O)[nH]c4ccccc43)CC2)cc1 (stereo not given)	.	?	-100.3	-	-	.
Cc1cc(-n2c(C)cc(C(=O)CSc3nc(N)cc(=O)[nH]3)c2C)no1	-	?	?	-	-	-
CC1CCC(C(C)C)C2=C1C(C#N)(C#N)C(C#N)(C#N)C(c1ccccc1)N2 (stereo not given)	-	?	?	-	-	5µM
COc1ccc(Cn2c(C(=O)O)c(CNCc3ccc(C)o3)c3ccc(OC)cc32)cc1	.	-	-	-	.	-
COc1ccc(C(=O)Oc2cccc3cccnc23)cc1S(=O)(=O)N1CCOCC1	-	-	-	-	32µM	-
O=C(Cn1c(=O)n(CC2CS2)c2ccccc21)N1CCCCCC1 (stereo not given)	-	-	-69.9	-	-	.
Cc1ccc(C(=O)/C=C/Nc2ccccn2)cc1	.	2.5µM	?	?	?	.
Cc1ccc(Cn2c(=O)n(-c3ccccc3)c(=O)c3ccc(C(=O)NCc4ccco4)cc32)cc1	-	-	-61	-	-	-
Cc1ccc(C(=O)N/C(=C\c2ccc(-c3ccc(Br)cc3)o2)C(=O)NCCCN(C)C)cc1	-	?	-100.6	-	-	-
CCC(C(=O)O)C1CCC(C)C(C(C)C(O)C(C)C(=O)C(CC)C2OC3(C=CC(O)[C@@]4(CC[C@](C)(C5CC[C@@](O)(CC)C(C)O5)O4)O3)C(C)CC2C)O1 (stereo not given in full)	-	.	.	-	.	.
c1ccc(Cn2nnnc2C(c2cccs2)N2CCCCCC2)cc1 (stereo not given)	-	.	?	-	-	-
Cc1cc(C(=O)CSc2nc(N)cc(=O)[nH]2)c(C)n1CCc1ccc(F)cc1	-	16µM	-82	-	-	-
NC(=O)C1(N2CCCCC2)CCN(C2CC(=O)N(Cc3cccs3)C2=O)CC1 (stereo not given)	-	-	-	-	-	50µM
CCCCN(Cc1ccco1)C(=O)Cn1ncc2c([nH]c3ccccc32)c1=O	.	?	-	-	.	-
COc1cccc(/C=N/Nc2nccnc2Cl)c1O	-	13µM	-96	?	35µM	-
COCCc1nn2c(=O)cc(COC(=O)c3ccc(OC)c(OC)c3)nc2s1	.	-	-	-	.	-
COc1ccccc1CN1CC[C@@]2(CCCN(C(=O)c3cccn3C)C2)C1	-	-	.	-	.	.
Cc1nc2ccccc2c2c(N)c3ccccc3n12	-	-	-63	-	?	-
COc1ccccc1N1CCN(C2CC(=O)N(c3ccc(Cl)cc3)C2=O)CC1 (stereo not given)	-	?	-	-	?	-
CCn1c(COc2cccc(C)c2C)nnc1SCC(=O)N1CCN(c2ccc(OC)cc2)CC1	-	?	-97	-	-	-
SMILES	FBPA Giardia inh	FMDV inh	HCMV antiviral	Tb PYK inh	RE007 growth inh	Sm TGR block
COC(=O)c1cccc(-n2sc3ccccc3c2=O)c1	.	-	?	6.3µM	?	?
CCOC(=O)c1cc(-c2ccccc2)n(CC(=O)Nc2ccc(OC)cc2OC)c1C	.	-	-	-[15.4 µM]	.	-
COc1cccc(C(=O)C2CCCN(Cc3ccccn3)C2)c1 (stereo not given)	-	-	-	-	-	-
CN(C)c1ncnc2[nH]ncc12	.	-	-	-	-	.
O=C(Nc1ccc(F)cc1F)N1CCc2c(sc3c2CCCC3)C1c1ccc(F)cc1 (stereo not given)	.	?	-	-	.	-
Nc1nccc(-c2ccc3noc(-c4ccc(Cl)cc4)c3c2)n1	.	.	.	-	.	.
C=CCNC(=S)NNC(=O)COc1ccc(Br)cc1	-	-	-60.7	?	-	-
COc1ccc(CNC(=O)CCc2c(C)c3ccc(OC)c(C)c3oc2=O)cc1OC	.	-	-	-	.	-
CN1OC(C)(CC(=O)N2CCc3ccccc3C2)N=C1c1ccco1 (stereo not given)	.	.	-	.	.	.
CC(=Nc1ccc(Cl)cc1N)c1c(O)cc(C)oc1=O	.	.	-	.	.	.

Screening data deposited in PubChem by National Center for Advancing Translational Sciences (NCATS).
